Data: the supplement of paper PMC3334620
Over roughly 33,000 sequences, “E-score (-0.5 to 0.5)” has its median near -0.054; the highest 2% begin near 0.35. Many of the other results were omitted from the sample, so the highest values are more common in it than they were.

These sequences were tested against T1, Stb5 (UniProt P38699) (assay: PBM E-score (8-mer binding enrichment) (E-score (-0.5 to 0.5)); higher = stronger / more preferred TF binding). Conditions: protein concentration: 200 nM; construct: GST-full length.
T1 sequence: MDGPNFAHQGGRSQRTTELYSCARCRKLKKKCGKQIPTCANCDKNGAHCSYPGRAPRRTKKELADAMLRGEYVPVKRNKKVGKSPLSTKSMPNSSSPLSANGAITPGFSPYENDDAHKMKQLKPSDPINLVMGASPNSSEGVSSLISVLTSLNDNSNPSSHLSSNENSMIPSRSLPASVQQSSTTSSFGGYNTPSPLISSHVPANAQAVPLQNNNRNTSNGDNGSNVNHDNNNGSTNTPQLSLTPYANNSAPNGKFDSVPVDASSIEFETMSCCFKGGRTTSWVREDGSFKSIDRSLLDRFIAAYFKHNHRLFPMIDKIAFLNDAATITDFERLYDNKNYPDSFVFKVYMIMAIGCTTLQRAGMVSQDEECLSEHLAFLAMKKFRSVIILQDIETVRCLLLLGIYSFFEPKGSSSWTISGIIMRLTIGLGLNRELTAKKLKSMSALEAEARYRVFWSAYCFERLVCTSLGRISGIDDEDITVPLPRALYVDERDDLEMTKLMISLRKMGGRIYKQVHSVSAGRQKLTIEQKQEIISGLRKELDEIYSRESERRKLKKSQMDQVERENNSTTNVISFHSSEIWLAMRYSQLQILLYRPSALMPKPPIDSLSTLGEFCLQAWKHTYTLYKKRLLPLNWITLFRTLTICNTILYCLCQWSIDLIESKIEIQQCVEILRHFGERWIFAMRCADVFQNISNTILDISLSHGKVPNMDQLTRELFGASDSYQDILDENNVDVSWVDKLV
Method in brief: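 For each ungapped eight-base word taken together with its reverse complement, the Universal PBM Analysis Suite assigned an E-score. Binding data came from GST-tagged yeast transcription factors, applied at about 100-200 nM, on universal all-10-mer Agilent arrays made double-stranded by primer extension. Fluorescent anti-GST marked bound protein, and scans were normalised with masliner.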

Sequence	PBM E-score
CCCAGTAG	-0.128
AGCGGGAC	0.303
ATCAACGA	0.0713
AGCGGGGA	0.375
ACCTTTGC	-0.0619
AAGACCTT	-0.073
AACGGACC	0.38
CATCTCCG	0.276
ATACCGCA	0.325
ACGGATAT	0.367
CGGCTTTA	0.439
CAATCCCG	0.281
CCCCCAGG	-0.281
CGAAAGAA	0.0281
AGGTGTCA	0.12
CGTCGGAC	0.38
AGTGAAGA	-0.155
CCCAACCA	-0.0714
CACCGGGG	0.33
TAGTAGGA	-0.0819
AAATCCGG	0.376
CACCCCGG	0.277
GGCCCGCC	0.303
ATACCAAT	-0.00644
CTGGCCTC	-0.252

Sequence	PBM E-score
ACGGTGAT	0.367
ATAATCCC	0.389
ATACCCGG	0.239
CGCGGCTA	0.3
AGCTAACG	0.00522
CAGTCTAA	0.00323
ATTCGAGG	0.0182
AGCCGCGC	0.173
ATCTCCAC	0.0569
GTAGGCAA	-0.246
ATGAACCA	-0.252
AATCGGTC	0.234
AGCGCCTC	-0.0428
ACGCTACG	-0.187
AACGAGGC	-0.168
GGCGGTGA	0.376
ATCTTTTA	0.034
AACGCCGC	0.448
AACCGTAG	-0.118
GCGCTAGA	0.112
GGGTTTTA	0.322
GACCCCGA	0.377
AGTCCGGC	0.38
AAAAAGCT	-0.205
ACCCCGCG	0.367

Sequence	PBM E-score
CGCAGAAA	-0.114
CGTATTAC	0.188
AAAGTACG	0.00248
CCTTAATC	0.109
CGTGTTTA	0.112
TCGTGGAA	0.00034
AGCTTTAG	-0.226
AACGTTGT	-0.107
CCAACACC	0.119
AGCGGCGC	0.363
CGGGTGTA	0.37
ACCGGTAA	0.326
CGGTCATC	0.135
GGGTTTCA	0.19
AAAGTCCA	-0.136
GGTGAAGA	0.0224
GGTATTAA	0.404
AGCTATTA	-0.041
TGCCAGAA	-0.307
ACTCCGCG	0.357
ATAGTACG	-0.0437
ACGGGGTA	0.248
GAGCCAGC	0.00015
GTTATCGA	-0.0558
ATTACCTG	-0.0469

Sequence	PBM E-score
AGTATTAA	-0.0112
AGCACCTC	-0.163
AAACCGCT	0.0494
ACGCTCCG	0.174
CGAAATTA	-0.0454
CGGTATCA	0.364
GGCGGACA	0.357
GGTCGGAC	0.369
CCCGACGG	0.437
AAGCGGGG	0.296
AGGGCATA	-0.0797
CGGTGCCC	0.27
GGCCTCCC	-0.0321
AGTGACGA	-0.191
CTGCTGGC	-0.124
TACCGGCA	0.31
CAAAACAG	-0.0698
CCGCGCGG	0.404
AGCACGGG	0.199
TATTTACA	-0.157
CTTCGCCA	0.0018
ATAAGCCA	-0.107
CTGTGGCA	-0.279
ATCCCGAG	0.161
CCATTCTC	-0.126

Sequence	PBM E-score
AGAGTTAC	-0.241
AATGGATA	0.135
AACCGGCA	0.106
CCCTCTCA	-0.284
AATCGGGG	0.372
ATCCGCTG	0.189
CCTCCGCG	0.157
GCACCGGA	0.338
AACCGCGA	0.272
ACCCTCCG	0.134
GTCGGAAA	0.274
CGGCAATC	0.185
ATAATGAA	-0.076
ATGAAAAC	0.116
CAAACGCC	0.243
ATAACACA	-0.107
ACATTAGA	-0.214
ATAATACC	0.368
GGGGTGAC	0.0132
CCTGATAA	-0.0146
CCACATTC	-0.0853
AATCTGCA	-0.273
AGCTGGTC	-0.26
AAGGACGG	0.162
TACAGATA	0.048

Sequence	PBM E-score
CGGTGGCA	0.299
GGGCTAAC	-0.0393
AATTGGCC	-0.224
AACCCCGG	0.453
GCTCCGCA	0.173
AATATCCC	0.291
ATCACCGA	0.433
ACTTGAGC	-0.28
CGACGGAC	0.368
AATGCGGA	0.2
CTATGCGC	0.116
ACGGACAG	0.00554
GCACTGGC	-0.0607
ACTTGCAT	0.0144
AAAGGCCT	-0.115
TCACCGGA	0.343
GCGTCGGA	0.345
AAAGCCCT	-0.125
AATCCCCC	0.127
TAGTCAGA	-0.116
GCGGGGGA	0.261
AGTGGCGG	0.292
ATGCACTA	-0.0627
ATGTGGTA	-0.222
ACAGCCCC	-0.0495

Sequence	PBM E-score
CGTTGTCC	-0.0582
CTAATGCC	0.285
AGCCCGGG	0.189
AACCCGCC	0.276
AACGACGG	0.242
GCCCGACC	0.306
GCCTCACA	-0.212
ACTACAGT	-0.24
AGAAACCA	-0.212
GATCGGAC	0.415
CGGATATA	0.443
ATCGGACA	0.332
AACGTCCG	0.375
CAGCGGCG	0.326
CCATGACG	0.0201
AGCGGTTA	0.122
ACGCCGCC	0.41
TACTTTGA	-0.207
CCCATTGC	0.0345
TGTGGGAA	-0.16
CGGTCCAA	0.186
AGGCTATA	0.0655
AGTGTAAC	-0.175
CCGGAGCC	0.182
AGTGGCAA	-0.04

Sequence	PBM E-score
AACACCTG	0.179
AGCGCCGG	0.376
TAGCGATA	0.0393
AACGGCGC	0.222
GCCATTAA	-0.0877
AGAACTTA	-0.169
ACGGTCAG	-0.0787
ATACGGGC	0.103
GTCGCCGA	0.19
ACCGCTCC	0.323
GTGTCCGA	0.231
GCACCGAC	0.45
ATACCGAC	0.398
AGGCGTTG	-0.11
CACCGAAA	0.305
GCCCCCCC	-0.161
GAGGTCCC	-0.19
AGGAGGTA	-0.0118
CGGAGACG	0.166
ACCGCCAT	0.265
AATACCGT	0.438
GCTCGGAC	0.242
CGACACCC	0.0971
CCCAGTAA	-0.198
GACACCGA	0.442

Sequence	PBM E-score
CGGAAGTC	0.204
ATTTAGAG	-0.138
AACGCCGT	0.437
ACCCACGT	-0.257
ATACCGGC	0.304
CGCATCAA	0.126
TAGGACAA	-0.287
ATCGGTTG	0.0401
CCCCGGGA	0.268
TATACTCA	-0.245
CGGTTCAG	-0.0792
AACTCCGT	0.444
GCTGACCA	-0.169
CGTCGTAC	0.0941
TGTGCTAA	0.0576
ATCACCTG	0.0314
CTGCACTA	-0.0814
AGTCGGCA	0.325
ACTTAAAC	-0.0316
ACCGTCGC	0.332
GGCTAGTA	-0.139
ACACCGCG	0.444
CGCGGTAC	0.34
CCCGGTGA	0.261
CGACACCG	0.371

Sequence	PBM E-score
AGTCGGGG	0.363
CGGTATCC	0.211
ATTCGCAC	0.00083
ACATTAGC	-0.083
TCCCCGAA	0.266
ATCCCCGG	0.379
ATCGGCGA	0.272
AACCTAGC	-0.17
CCGCGGCA	0.367
GCCGCAAA	0.182
GCCGCCAC	0.191
ATAACGAG	-0.103
CGGTAATC	0.25
ACCGTCTC	0.0885
CACCGTCG	0.373
GGCCTAGA	-0.147
CATCTAGG	-0.139
GGCAGCTA	-0.0896
AGCCCCCG	0.173
ATCCCCGA	0.374
CTTCGAGC	-0.0166
CTTTGACA	-0.135
AGTTTCTG	-0.117
CCGCGGAG	0.298
ACGGGGAG	0.202

Sequence	PBM E-score
CGGTGTCC	0.369
ACGCCCGC	0.28
CAAGCGGG	0.273
ACGGACAC	0.215
CGGTCTAA	0.23
GGGTTATA	0.257
AGAATGGG	-0.212
AGGTATTA	0.212
GAGCGGCC	0.293
ACTGCCGC	0.311
ATACATGG	-0.155
CGGTTATA	0.37
CCCCCGCG	0.325
CCCCCCCG	-0.255
CATACCGA	0.279
ATTACCCG	0.176
TCAGTGAA	-0.111
GGCCGGCC	0.15
AACGGGGA	0.288
AGGGATTA	0.0519
GCAAAGGC	0.115
AACGCCGA	0.456
GTCTTCCA	-0.125
AAGCCCTG	-0.101
AACCGCAC	0.00707

Sequence	PBM E-score
AGATTCAA	-0.16
CGCCGGCG	0.428
GCCATACA	-0.138
GCACCGCA	0.361
ACGGGGAT	0.415
AGGGTTAC	-0.0791
AGCCCGAC	0.373
CGCCCGCC	0.258
AGACCGCT	0.345
AATTTTAT	0.292
CCCGACGA	0.31
AAGGCCCG	0.359
GCACAGAC	0.0491
CTACCGAC	0.264
GATGCAGC	0.0949
AATCCGGG	0.233
CTCCGACA	0.366
CCACCGCC	0.282
CAACCCCC	0.14
ACGCCTCT	-0.306
GGCCGCCC	0.253
GTGCGGTA	0.367
CACTGCCC	-0.0546
CCGCGGGC	0.335
ATATTCTG	0.0727

Sequence	PBM E-score
CCGCCGGC	0.421
CTCCGGAC	0.381
ATTCAAAG	-0.12
GAGAGTGC	-0.209
TCGCGCAA	-0.136
AGCTGTTA	-0.234
CGCACGAA	-0.0424
CGGGACTA	0.451
GGACCGAC	0.318
CTCGGATA	0.0597
CAATAGCC	0.0314
AGAACTAA	0.0894
CTCGGTCC	0.242
CACAGCTA	-0.125
TGTATACA	0.0199
CACCGTTC	0.368
ATAGCGCC	0.361
AGCTTTTG	-0.139
TCTGTGCA	-0.195
ATGCCCAA	-0.116
ACCTTCAA	-0.0982
ACCAAGCA	-0.0711
AAACCGAT	0.121
TACGGGCA	0.143
ACGCCGCG	0.361

Sequence	PBM E-score
AGGCGTCA	-0.0617
CAATTATC	0.215
AAAATGTT	-0.267
CCCGTCGA	0.206
AGGCGGTA	0.287
AAATGGAT	-0.168
ACGGTGCA	0.127
CGTGTTAA	-0.191
GGAATAAC	0.177
CCGATAGA	0.249
AATCAATT	-0.151
GGTGCTCA	0.0877
GCAGTTCA	-0.151
AGTTGCTG	-0.167
AACTGCGT	-0.00018
AGACCGAA	0.236
CGGCGGGC	0.361
CGGACATA	0.474
GATGCCCA	-0.136
